Experimental data reported in PubChem BioAssay (NCATS).
Results filed as inconclusive are left out. Active and inactive are the calls of the source. Calls follow the shape of the dose curve; as a rule, active = well fitted inhibition curve with a large enough effect; inconclusive = small, poorly fitted or top-dose-only effect; inactive = no such curve, though single readings can be large or run the other way.

target: Retinaldehyde dehydrogenase 3 (Homo sapiens) (UniProt P47895); experiment: qHTS for Inhibitors of the Aldehyde Dehydrogenase Family (ALDH1A3) Confirmatory screens (AID 2061311); conditions: ALDH inhibition qHTS; series mostly up to 46 µM; activity change, negative = inhibition: at the top concentration; also: nearly all actives have a fitted effect of over 60% in size; also: potency is read from the fitted curve at half-maximal effect; as to activity change, negative = inhibition: % is scaled to controls: 0 for no effect and ±100 for the full control effect

Row | SMILES | Potency | activity change, negative = inhibition | outcome
1 | CCc1ccc(-n2c(=O)c3cccnc3n2CC(=O)N(CC)c2cccc(C)c2)cc1 | 28.2 µM (active) | – | –
2 | CN(Cc1ccc(-c2ccc(C#N)cc2)o1)c1ccc(N2CCN(C(=O)OC(C)(C)C)CC2)cc1 | 11.3 µM (active) | – | –
3 | O=C(CSc1nc2ncccc2o1)Nc1ccc(Cl)cc1F | 10 µM (active) | – | –
4 | CN(C)CCCNc1cc(O)c2ncccc2c1 | 1.42 µM (active) | – | –
5 | Cc1cc(NC(=O)Nc2nnc(-c3ccncc3)s2)ccc1Br | – | 2.06% (inactive) | –
6 | CCn1cnc2c(Nc3ccc(CC(=O)N=C(N)N)cc3)nc(C#N)nc21 | – | -14.1% (inactive) | –
7 | CCOC(=O)Cn1c(=O)oc2cc(S(=O)(=O)N3CCN(c4ccc(Cl)cc4)CC3)ccc21 | – | -11.1% (inactive) | –
8 | CC(=O)Nc1sc2c(c1-c1ccc(N3CCN(C)CC3)cc1)CCNC2 | – | -13.7% (inactive) | –
9 | O=C(NCC(=O)N1CCC(c2ccccc2)CC1)c1cccc(-c2ccc(C(F)(F)F)cc2)c1 | – | -3.54% (inactive) | –
10 | CC(=O)Nc1sc2c(c1-c1ccc(N(C)C)cc1)CCNC2 | 3.57 µM (active) | – | –
11 | COC(=O)c1ccnc(NCc2ccc(O)c3ncccc23)c1 | 7.12 µM (active) | – | –
12 | Cc1nnc2ccc(N3CCC(NC(=O)c4cccc(C(F)(F)F)c4)CC3)nn12 | – | – | inactive

target: Retinal dehydrogenase 2 (Homo sapiens) (UniProt O94788); experiment: qHTS for Inhibitors of the Aldehyde Dehydrogenase Family (ALDH1A2) Confirmation screens (AID 2061314); conditions: ALDH1A2 enzyme inhibition qHTS confirmation; series mostly up to 45.9 µM; activity, negative = inhibition: at the top concentration; also: nearly all actives have a fitted effect of over 65% in size; also: potency is read from the fitted curve at half-maximal effect; as to activity, negative = inhibition: % is scaled to controls: 0 for no effect and ±100 for the full control effect

Row | SMILES | activity, negative = inhibition | outcome | Potency
13 | COc1ccc(C2=NS(=O)(=O)N(C)C(C(=O)Nc3ccc(OC(F)(F)F)cc3)=C2)cc1 | -15.6% (inactive) | – | –
14 | O=C(NCCc1nc2ccccc2n1CCCc1ccccc1)C1CCCCC1 | – | inactive | –
15 | Cc1ccc(NC(=O)CSc2nc3ccccc3nc2N2CCOCC2)cc1 | – | – | 2.29 µM (active)
16 | Cc1ccc(OCCn2c(CCNC(=O)c3ccccc3N)nc3ccccc32)cc1 | – | – | 12.7 µM (active)
17 | Cc1ccnc(NC(=S)N2CCNCC2)c1 | -18.5% (inactive) | – | –
18 | Cc1ccnc(NC(=S)N2CCN(c3ccc(Cl)cc3Cl)CC2)c1 | – | – | 11.3 µM (active)
19 | O=C(NCc1ccccc1)c1csc(N2CCN(c3ccc(Cl)cc3)CC2)n1 | -20.2% (inactive) | – | –
20 | CCc1nnc2sc(-c3ccc(C)c(NC(=O)c4ccc(-c5cccc(Cl)c5)o4)c3)nn12 | – | – | 3.18 µM (active)
21 | CCc1ccc(-c2nn3c(C)nnc3s2)cc1NC(=O)c1ccc(-c2cccc(Cl)c2)o1 | – | – | 12.7 µM (active)
22 | O=C(NCc1ccc2c(c1)OCO2)c1csc(N2CCN(c3ccc(F)cc3)CC2)n1 | -14.2% (inactive) | – | –
23 | Cc1cc(N(C)S(=O)(=O)c2ccc(NC(=O)Cc3ccc(Cl)c(Cl)c3)cc2)no1 | -9.3% (inactive) | – | –
24 | Cc1ccc(NS(=O)(=O)c2cc3c(cc2-c2ccco2)NC(=O)CO3)cc1C | -36.5% (inactive) | – | –
25 | CC(C)(O)c1ccccc1CC[C@H](SCC1(CC(=O)O)CC1)c1cccc(/C=C/c2ccc3ccc(Cl)cc3n2)c1 | -9.05% (inactive) | – | –
26 | CC(=O)c1ccc(NC(=O)c2cc(S(=O)(=O)N3CCOCC3)ccc2C)cc1 | -59.5% (inactive) | – | –
27 | Cc1cccc(NC(=O)N2CC(Oc3ccc(-c4nc(C)no4)cc3)C2)c1 | – | inactive | –
28 | CCOC(=O)c1ccc(-c2ccc3ncnc(NCc4ccc(C)o4)c3c2)o1 | – | – | 12.7 µM (active)
29 | CNc1sc(-c2cccc3ccccc23)nc1C#N | – | – | 11.3 µM (active)
30 | O=C(Nc1cccc(Br)c1)c1cc(-c2ccc3c(c2)OCCO3)on1 | -12.6% (inactive) | – | –
31 | COc1ccc(C2Nc3ccc(Cl)cc3C(=O)N2Cc2ccccc2)cc1COc1ccc(NC(C)=O)cc1 (stereo not drawn) | – | – | 11.3 µM (active)
32 | C#CCOc1ccc(-c2no[n+]([O-])c2C#N)cc1 | – | – | 7.98 µM (active)
33 | O=C(N/N=C/c1ccc(Sc2ccccn2)o1)c1ccccc1 | -1.54% (inactive) | – | –
34 | CC(=O)Nc1sc2c(c1-c1ccco1)CCNC2 | – | – | 17.9 µM (active)
35 | O=C(Nc1cccc(Cc2ccccc2)c1)c1ccc(-c2cccc([N+](=O)[O-])c2)o1 | – | – | 12.7 µM (active)

target: Retinaldehyde dehydrogenase 3 (Homo sapiens) (UniProt P47895); experiment: qHTS for Inhibitors of the Aldehyde Dehydrogenase Family (ALDH1A3) Primary screen (AID 2061315); conditions: ALDH inhibition qHTS; series mostly up to 56 µM; activity change, negative = inhibition: at the top concentration;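 also: plate controls were DMSO vehicle for no effect and reference inhibitor for full effect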

Row | SMILES | activity change, negative = inhibition | Potency
36 | O=C(NCCc1nc2ccccc2n1CCCc1ccccc1)C1CCCCC1 | -3.45% (inactive) | –
37 | Cc1ccc(OCCn2c(CCNC(=O)c3ccccc3N)nc3ccccc32)cc1 | 37.1% (inactive) | –
38 | Cc1ccc(C)n1-c1cccc(C(=O)O)c1 | – | inactive
39 | Cc1cc(NC(=O)Nc2nnc(-c3ccncc3)s2)ccc1Br | -26.4% (inactive) | –
40 | CCc1ccc(-c2nn3c(C)nnc3s2)cc1NC(=O)c1ccc(-c2cccc(Cl)c2)o1 | -0.688% (inactive) | –
41 | CCn1cnc2c(Nc3ccc(CC(=O)N=C(N)N)cc3)nc(C#N)nc21 | 3.28% (inactive) | –
42 | CC(=O)C1CCC2(C)C3=C(CCC12C)C1(C)CCC(=O)C(C)(C)C1CC3 (stereo not drawn) | -4.28% (inactive) | –
43 | Nc1ccccc1C(=O)NCc1ccco1 | 5.38% (inactive) | –
44 | Cc1ccc(NS(=O)(=O)c2cc3c(cc2-c2ccco2)NC(=O)CO3)cc1C | 2.24% (inactive) | –
45 | CC(C)(O)c1ccccc1CC[C@H](SCC1(CC(=O)O)CC1)c1cccc(/C=C/c2ccc3ccc(Cl)cc3n2)c1 | -9.39% (inactive) | –
46 | CCOC(=O)c1ccc(-c2ccc3ncnc(NCc4ccc(C)o4)c3c2)o1 | 8.11% (inactive) | –
47 | CNc1sc(-c2cccc3ccccc23)nc1C#N | -15.8% (inactive) | –
48 | COc1ccc(C2Nc3ccc(Cl)cc3C(=O)N2Cc2ccccc2)cc1COc1ccc(NC(C)=O)cc1 (stereo not drawn) | -11.6% (inactive) | –
49 | C[C@@H](O)c1ccc(-c2ccc3ncnc(NCc4cccs4)c3c2)o1 | – | inactive
50 | C#CCOc1ccc(-c2no[n+]([O-])c2C#N)cc1 | -9.95% (inactive) | –
51 | CC(=O)Nc1sc2c(c1-c1ccco1)CCNC2 | -10.5% (inactive) | –
52 | O=C1Cc2cc(S(=O)(=O)N3CCN(c4ccc([N+](=O)[O-])cc4)CC3)ccc2N1 | -2.57% (inactive) | –
53 | O=C(Nc1cccc(Cc2ccccc2)c1)c1ccc(-c2cccc([N+](=O)[O-])c2)o1 | 9.08% (inactive) | –
